Assay results taken from PubChem BioAssay AID1159580 (chemical genetic matrix, 2015).
The whole screen tested about 5,500 compounds, of which about 2,000 (36%) were called active. Inconclusive results (about 18%) are left out. Rule as the data show it: active = normalized growth mostly below about 0.91 (no sharp cut-off); inconclusive = no clear call, values can overlap the other calls; inactive = mostly above about 0.92. The list shows a part of the results.

Experiment: chemical genetic growth profiling, strain panel (AID 1159580);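 also: tested at 20 µM; growth read once vehicle control cultures reached saturation at 30 °C; 1 = growth at the plate median or of vehicle wells; lower values mean less growth of the strain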
Details: growth OD
[1] = S. cerevisiae deletion strains, locus YAL040C, strain CLN3, stronger effect = lower value
[2] = S. cerevisiae deletion strains, locus YCL061C, strain MRC1 (second series), stronger effect = lower value
[3] = S. cerevisiae deletion strains, locus YDR150W, strain NUM1, stronger effect = lower value
[4] = S. cerevisiae deletion strains, locus YDR363W, strain ESC2, stronger effect = lower value
[5] = S. cerevisiae deletion strains, locus YER002W, strain NOP16, stronger effect = lower value
[6] = S. cerevisiae deletion strains, locus YGR078C, strain PAC10, stronger effect = lower value
[7] = S. cerevisiae deletion strains, locus YGR229C, strain SMI1, stronger effect = lower value
[8] = S. cerevisiae deletion strains, locus YNL153C, strain GIM3, stronger effect = lower value
[9] = S. cerevisiae deletion strains, locus YNL175C, strain NOP13, stronger effect = lower value
[10] = S. cerevisiae deletion strains, locus YNL197C, strain WHI3, stronger effect = lower value
[11] = S. cerevisiae deletion strains, locus YNL224C, strain SQS1, stronger effect = lower value
[12] = S. cerevisiae deletion strains, locus YNL322C, strain KRE1, stronger effect = lower value
[13] = S. cerevisiae deletion strains, locus YOR083W, strain WHI5 (second series), stronger effect = lower value
[14] = S. cerevisiae deletion strains, locus YPL055C, strain LGE1, stronger effect = lower value
[15] = S. cerevisiae deletion strains, locus YJR075W, strain HOC1, stronger effect = lower value
[16] = S. cerevisiae deletion strains, locus YMR263W, strain SAP30, stronger effect = lower value
[17] = S. cerevisiae deletion strains, locus YPL241C, strain CIN2, stronger effect = lower value

Measured: normalized growth

O=C(O)Cc1ccc(O)c(O)c1
inactive: [1] 1.05 | [2] 1 | [3] 1.01 | [4] 0.993 | [5] 0.996 | [6] 1.02 | [7] 0.976 | [8] 1.02 | [9] 1.02 | [10] 1.02 | [11] 0.982 | [12] 1 | [13] 0.996 | [14] 0.982

O=C(O)Cc1c[nH]c2ccc(O)cc12
inactive: [1] 0.988 | [2] 1 | [3] 1.01 | [4] 1 | [5] 0.974 | [6] 0.979 | [7] 1.08 | [15] 1.01 | [16] 0.995 | S. cerevisiae deletion strains, locus YMR307W, strain GAS1, stronger effect = lower value 1.01 | [8] 0.961 | [9] 0.982 | [10] 0.975 | [11] 1.01 | [13] 1 | [17] 0.992

Cc1ccc(CC(=O)O)cc1
inactive: S. cerevisiae deletion strains, locus YAL013W, strain DEP1, stronger effect = lower value 0.973 | S. cerevisiae deletion strains, locus YBR229C, strain ROT2, stronger effect = lower value 0.978 | S. cerevisiae deletion strains, locus YDL101C, strain DUN1, stronger effect = lower value 0.938 | [3] 0.884 | S. cerevisiae deletion strains, locus YEL061C, strain CIN8, stronger effect = lower value 1.02 | S. cerevisiae deletion strains, locus YHR030C, strain SLT2, stronger effect = lower value 1.04 | S. cerevisiae deletion strains, locus YHR087W, strain rtc3, stronger effect = lower value 0.947 | S. cerevisiae deletion strains, locus YJR043C, strain POL32, stronger effect = lower value 0.959 | S. cerevisiae deletion strains, locus YKL190W, strain CNB1, stronger effect = lower value 1.01 | S. cerevisiae deletion strains, locus YLR039C, strain RIC1, stronger effect = lower value 1.01 | S. cerevisiae deletion strains, locus YLR058C, strain SHM2 (second series), stronger effect = lower value 0.972 | S. cerevisiae deletion strains, locus YLR085C, strain ARP6, stronger effect = lower value 1.08 | S. cerevisiae deletion strains, locus YLR262C, strain YPT6, stronger effect = lower value 0.998 | S. cerevisiae deletion strains, locus YML094W, strain GIM5, stronger effect = lower value 1.03 | S. cerevisiae deletion strains, locus YMR219W, strain ESC1, stronger effect = lower value 0.985 | [16] 0.938 | [8] 0.964 | S. cerevisiae deletion strains, locus YNL298W, strain CLA4 (second series), stronger effect = lower value 1.06 | [12] 0.981 | S. cerevisiae deletion strains, locus YNR030W, strain Alg12, stronger effect = lower value 1.03 | S. cerevisiae deletion strains, locus YOL006C, strain TOP1, stronger effect = lower value 1.06 | [14] 0.906 | [17] 1.02 | S. cerevisiae deletion strains, locus YPR135W, strain CTF4, stronger effect = lower value 1.03 | S. cerevisiae strains, strain wild type, stronger effect = lower value 1.02
active: [6] 0.926 | [15] 0.885
